Each structure is given as a SMILES string. Among all 360,000 compounds or so, about 17,000 (4.7%) were called active. Another 5% or so got no clear call; they are omitted. The full list was thinned out, with actives kept by preference. Values without a mark were called inactive. No stated cut-off is given here; in the data, active means activity change below about -50%; inconclusive means mostly about -30% to -49%; inactive means weaker than that.
On the % scale 0 is the no-effect control and ±100 the full control effect.

The nature of the experiment: qHTS for Inhibitors of Inflammasome Signaling: IL-1-beta AlphaLISA Primary Screen. To be noted: THP-1 LPS/ATP IL-1B secretion, 16 h; at 57.5 µM, hits give low values. In a few lines: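 THP-1 cells pretreated 1 hr with compounds (up to 57.5 uM final), then stimulated with LPS (250 ng/mL final) plus ATP (1.25 mM final); secreted IL-1B measured by AlphaLISA after 16 hr, decreased signal indicating inhibition.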
For orientation: In qHTS, concentration-response curves come from the screen itself.
Consider `CCOC(=O)C1=C(O)/C(=C/c2cc(C)n(-c3ccccc3)c2C)N=C1C`, for which the activity change is -9.27%. Turning to `COc1ccc(NC(=O)CSc2ncnc3[nH]ncc23)cc1`, the activity change was -51% (active). Take `CC1CCN(c2nc3c(c(=O)[nH]c(=O)n3C)n2CCCc2ccccc2)CC1`: the activity change is 14.1%.

Consider `O=C(CSc1ncn[nH]1)NCc1ccc2c(c1)OCO2`, for which the activity change is 17.5%. The figure for `CC1(C(=O)NS(=O)(=O)c2ccccc2)CCN1C(=O)C/C=C/c1ccccc1` (stereo not given) is -5.77%. The same measure for `CCc1nc2ccc(C(=O)N(C)Cc3ccco3)cn2c1N(C)C(=O)Cc1ccccc1`: -0.908%; for `COc1ccc(C(=O)c2oc3ccc(Br)cc3c2NC(C)=O)cc1`: -26.9%. The figure for `COc1ccc2c(c1OC)C(=O)OC2Nc1nc(-c2ccccc2)cs1` (stereo not given) is -117% (active); for `C[C@H]1CN([C@@H](C)CO)C(=O)c2cc(-c3ccccc3F)cnc2O[C@H]1CN(C)C(=O)C1CCOCC1` it is 13.6%; for `C[C@H]1Cn2cnc(C(=O)N[C@H](C)c3ccccc3)c2C(=O)N1` it is 56.9%.

As for `C=CCSc1nc(Cc2ccc(Cl)cc2)nc2ccccc12`, the activity change is -12.9%. Take `c1ccc2c(C[n+]3csc4ccccc43)cccc2c1`: the activity change is -14.6%. The figure for `CC(=O)c1cccc(NC(=O)COc2ccc(S(=O)(=O)N3CCOCC3)cc2)c1` is -9.57%; for `CCc1ccccc1NC(=O)CN1CCN(C(=O)c2cc(C3CC3)nn2-c2ccccc2)CC1` it is -18.2%.

Turning to `CCN1CCN(C(=O)C2CCN(S(=O)(=O)c3cc(Cl)ccc3Cl)CC2)CC1`, the activity change was 24.2%. The same measure for `CCCc1cc(=O)[nH]c(SCC(=O)N2CCN(S(=O)(=O)c3ccc(C)cc3C)CC2)n1`: 0%; for `O=S(=O)(NCCCc1ccccc1)c1ccc(Br)cc1`: 8.22%. In the case of `O=C(c1cn2ccccc2n1)N1CCc2c([nH]c3ccccc23)C1c1ccccn1` (stereo not given), the activity change is -15.2%. The figure for `CC(C)(O)C#Cc1ccc(CNC[C@H]2O[C@@H](n3cnc4c(=O)[nH]c(N)nc43)[C@H](O)[C@@H]2O)s1` is 0%; for `CCCCCCCCNS(=O)(=O)CCNC1CCCCC1` it is -65.1% (active); for `CCCCN(Cc1ccccc1)C(=O)C1CCN(Cc2sccc2C)CC1` it is -20.5%. The same measure for `COc1ccc(Cc2nnc(N/N=C/c3ccccc3O)[nH]c2=O)cc1OC`: -100% (active); for `C#CCN(C[C@@H]1[C@@H](OC(=O)NC2CC2)[C@@H](OC(=O)NC2CC2)Cn2c(=O)ccc(=O)n21)S(=O)(=O)c1ccc(C)cc1`: -84.6% (active); for `Cc1ccccc1NC(=O)Cc1nc(COC(=O)c2ccc(C(F)(F)F)cc2)cs1`: -4.36%.

As to `O=C(c1ccc2c(c1)C(=O)N(Cc1ccncc1)C2=O)N1CCN(S(=O)(=O)c2ccc(OC(F)(F)F)cc2)CC1`, the activity change is 8.07%.

Regarding `Cc1ccc(NC(=S)NC(=O)c2ccc(-c3ccccc3)cc2)c(C)c1`, the activity change was -50.2% (active).

Consider `C=CCN(CC=C)C(=O)COC(=O)c1n[nH]c2ccccc12`, for which the activity change is 18.7%. With `CC(=O)NS(=O)(=O)c1ccc(N/C(N)=N/c2nc(C)cc(C)n2)cc1`, the activity change is 34.9%. The figure for `Cc1ccc(N2CCN(c3ccc([N+](=O)[O-])cn3)CC2)c(C)c1` is -8.34%.

On to `CCCS(=O)(=O)Nc1ccc(-c2cn3c(n2)SCC3)cc1`, for which the activity change is -1.84%. The same measure for `CN(C(=O)CSc1nc(C2CC2)nc2ccccc12)c1nc(-c2ccccc2)cs1`: -16.2%. The figure for `COc1cc(C(=O)OC(C)C(=O)NCC2CCCCC2)cc(NC(=O)c2ccco2)c1OC` (stereo not given) is -6.5%; for `CNS(=O)(=O)c1ccc(NC(=O)Nc2ccc3c(c2)OCO3)cc1` it is -52.3% (active).

In the case of `O=C(O)Cc1ccc(NC(=O)Nc2cccc3ccccc23)cc1`, the activity change is 11.3%. Regarding `CCOC(=O)c1oc2ccccc2c1NC(=O)c1cccs1`, the activity change was -2.68%. The figure for `O=C(CC(O)(C(F)(F)F)C(F)(F)F)Nc1ccc(Cl)c(Cl)c1` is -71.8% (active); for `O=C(COC(=O)C1CCCO1)Nc1nc(-c2ccc(F)cc2)cs1` (stereo not given) it is -13.3%. The same measure for `CC(=O)COc1ccc2c(-c3ccccc3)cc(=O)oc2c1`: -27.2%. The figure for `O=C(Nc1ccc(C2CC2(Cl)Cl)cc1)c1cccc([N+](=O)[O-])c1` (stereo not given) is -90.4% (active); for `Cc1ccccc1NC(=O)Cc1nc(COC(=O)C(C)(C)Oc2ccc(Cl)cc2)cs1` it is 17%; for `CC(=O)Nc1ccc2nc(NC(=O)CS(=O)(=O)c3ccc(F)cc3)sc2c1` it is 2.42%. On to `CCCCCc1ccc(-c2ccc(C(=O)O)cc2)nc1`, for which the activity change was 46.9%.

Regarding `COc1cccc(CNS(=O)(=O)c2ccc3c(c2)CC(C)N3C(C)=O)c1` (stereo not given), the activity change was 4.38%. As to `CNCC[C@H](Oc1ccc(C(F)(F)F)cc1)c1ccccc1`, the activity change is -68.4% (active). The same measure for `Cc1ccc(S(=O)(=O)c2c[nH]c3ccc(Cl)cc3c2=O)cc1`: -2.27%; for `COc1cccc(C(=O)NNC(=O)/C=C/c2ccccc2)c1`: 12.5%.

`COc1ccc(C/C(C)=N/NC(=O)c2cc(C)oc2C)cc1`: the activity change was -3.42%. The same measure for `NC1=NC(=O)C2(COC(c3ccccc3Cl)OC2)S1` (stereo not given): -5.39%; for `CCCc1nc(SCC(=O)Nc2ccc(S(=O)(=O)N(C)C)cc2)c2ccccc2n1`: -11.4%; for `CN(C(=O)CSc1nncc2ccccc12)C1CCCCC1`: 0%.

Take `CC(=O)C12CC(C)=C(C)CC1CC1C3CCC4=CC(=O)CCC4(C)C3CCC12C` (stereo not given): the activity change is -14.2%. The figure for `CCOC(=O)C=Cc1ccc(C(=O)OCC)[nH]1` is 12.1%. The same measure for `Cc1nn(-c2ccccc2)c(C)c1/C=C/C(=O)OC(C)C(N)=O` (stereo not given): 9.76%. The figure for `CC(C)CNC(=O)C1(C)CCCN1C(=O)CSc1ccccc1` (stereo not given) is 24.3%; for `CCC1(C)COC(c2ccc(OC)c(OC)c2)OC1` (stereo not given) it is 10.5%. `OC[C@@H]1CN(Cc2ccncc2)C[C@H](n2cnc3c(N4CCN(c5ccccc5)CC4)ncnc32)O1`: the activity change was 3.63%. The figure for `CC(C)(C)C1C/C(=C/c2ccco2)C(=O)/C(=C/c2ccco2)C1` (stereo not given) is -67.3% (active); for `CC(NC(=S)Nc1ccccc1)C1COc2ccccc2O1` (stereo not given) it is -4.51%; for `Cc1ccccc1C1=N/C(=C/c2cccnc2)C(=O)O1` it is 38.6%. The same measure for `O=C(Nc1ccccc1)Oc1cccc2cccnc12`: -91.6% (active); for `C[C@H]1CN([C@@H](C)CO)C(=O)c2cc(Br)cnc2O[C@H]1CN(C)S(=O)(=O)c1cccs1`: -17.5%.

With `CN[C@H]1C[C@H]2c3cc(Oc4ccccc4C)ccc3CCN2C(=O)[C@H]1[C@H](C)O`, the activity change is -11%. As for `CCCCCCNC(=O)O[C@]12C[C@@H](C(=O)OC)[C@@H](C(=O)OC)C[C@@]1(O)CN(S(=O)(=O)c1ccc(C)cc1)C2`, the activity change is 11.6%. The same measure for `CC(Nc1nc(N2CCOCC2)nc2ccccc12)c1ccccc1` (stereo not given): 0%. The same measure for `O=S(=O)(Cc1ccc(Cl)cc1Cl)c1ccc(Cl)cc1`: -1.43%; for `O=C(c1ccccc1)N1CCN(c2cc(-c3ccccc3)nc3cc(-c4cccc(Cl)c4)nn23)CC1`: 15.2%; for `Cc1nc(N2CCN(c3ccccn3)CC2)c2c(C)c(C(=O)Nc3ccc(F)cc3)sc2n1`: -76.8% (active).

Turning to `O=C(NNC(=O)C(O)c1ccccc1)NC1CCCCC1` (stereo not given), the activity change is 14.4%. For the compound `Cc1ccc(NS(=O)(=O)c2ccc(C(C)(C)C)cc2)cn1`, the activity change is 1.59%. The same measure for `CCn1c2ccccc2c2cc(NC(=O)COC(=O)c3ccccc3Br)ccc21`: -18.9%; for `CCOC(=O)CSc1nc(N2CCOCC2)c2c(c1C#N)CC(C(C)C)OC2` (stereo not given): 56.1%.

On to `O=C(c1ccc(Cl)c([N+](=O)[O-])c1)N1CCN(c2ccccc2)CC1`, for which the activity change is -26.9%. The same measure for `CCOc1ccc(C(=O)Nc2c3c(nn2-c2ccccc2)CS(=O)(=O)C3)cc1`: 12.2%; for `CCc1nc2c(OCCOc3ccc(F)cc3)cccn2c1N(C)C(=O)c1ccccc1F`: -11.7%; for `Clc1ccc2nc(-c3ccccc3)nc(C(Cl)Cl)c2c1`: 42.9%. With `Cc1cccc(NS(=O)(=O)c2ccc(C)c(C(=O)NCC(c3ccccc3)N(C)C)c2)c1` (stereo not given), the activity change was -29.1%. Consider `CC(=O)c1c(N2CCOCC2)nc(=S)n(-c2cc(C)ccc2C)c1C`, for which the activity change was -14.3%. The figure for `CC(C)Oc1cc(F)ccc1-c1cc(C(=O)Nc2ccc(F)cc2)[nH]n1` is -25.4%; for `Oc1ccc(-n2nnnc2SCc2c(F)cccc2Cl)cc1` it is -11.4%; for `Cc1nc(/N=C(\N)NC(=O)NC2CCCCC2)nc2ccccc12` it is -104% (active). The figure for `CCOc1nc(NCCN2CCOCC2)nc(Nc2ccc(C)cc2)n1` is -27.7%; for `O=c1oc2ccccc2cc1-c1csc(Nc2ccc(O)cc2)n1` it is -97.2% (active); for `CN(/N=C/c1ccccc1)C(=S)c1ccccc1` it is 1.93%. The figure for `COc1ccccc1-n1cnc2cc(NS(=O)(=O)c3ccccc3)ccc21` is -2.81%; for `FC(F)(F)c1cccc(NC(=S)Nc2cccc(Cl)c2)c1` it is -14.7%. In the case of `Cc1nnc(NC(=O)C(c2ccccc2)c2ccccc2)s1`, the activity change was -5.78%.

In the case of `Cc1ccn2c(-c3csc(Nc4ccc(C(=O)O)cc4)n3)c(C)nc2c1`, the activity change was 30.5%. The figure for `COc1cc(CNC2CCCCC2)c(Br)cc1OC1CCCC1` is -64.3% (active); for `CCOc1ccc(CCN2C(=O)C(=O)N([C@@H](Cc3ccc(O)cc3)CN3CCC[C@H]3CN3C(=O)C(=O)NC[C@@H]3CC(C)C)C[C@@H]2Cc2ccccc2)cc1` it is 13.9%; for `Cc1nn(-c2ccccc2)c(-n2cccc2)c1C(=O)O` it is 20.3%.

The values above are taken from PubChem BioAssay AID743279 (National Center for Advancing Translational Sciences (NCATS), 2014).
